Source: PubChem (National Center for Advancing Translational Sciences (NCATS))
VDR inhibitor – Inhibitors of the vitamin D receptor (VDR): qHTS; Vitamin D3 receptor (Homo sapiens), P11473; VDR-SRC2-3 peptide fluorescence polarization, 2 h; Potency, µM, inactives show max response, negative = inhibition, most hits filed as inhibitors; 0.93% of 400,000 active; AID 504847, 2011; also: potency is read from the fitted curve at half-maximal effect
Target sequence (P11473 whole entry, looked up): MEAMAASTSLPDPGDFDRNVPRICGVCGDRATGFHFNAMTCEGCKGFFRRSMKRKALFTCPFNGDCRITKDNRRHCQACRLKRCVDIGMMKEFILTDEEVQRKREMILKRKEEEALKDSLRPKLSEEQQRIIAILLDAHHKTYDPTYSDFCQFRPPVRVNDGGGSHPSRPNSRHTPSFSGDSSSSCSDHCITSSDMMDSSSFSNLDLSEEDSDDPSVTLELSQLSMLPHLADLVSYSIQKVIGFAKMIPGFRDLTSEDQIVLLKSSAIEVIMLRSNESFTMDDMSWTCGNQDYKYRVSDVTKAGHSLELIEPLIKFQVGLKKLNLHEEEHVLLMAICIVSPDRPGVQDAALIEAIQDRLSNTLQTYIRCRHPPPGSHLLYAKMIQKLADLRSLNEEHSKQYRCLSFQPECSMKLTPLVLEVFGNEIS
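The screen uses fluorescence polarization to detect compounds that interfere with recruitment of the SRC2-3 coactivator peptide to VDR; plates are read after 2 h at room temperature.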
MmCpn inh – Inhibitors of TCP-1 ring complex (TRiC) of Methanococcus maripaludis (MmCpn): qHTS | Chaperonin Mm-Cpn (Methanococcus maripaludis) | purified Mm-Cpn ATPase, ADP Transcreener TR-FRET | Potency, µM (doses to about 76.9 µM), for inactives: top-dose activity, negative = inhibition, actives largely listed as inhibitors | 0.031% of 330,000 active; also: potency is read from the fitted curve at half-maximal effect; nearly all actives have a fitted effect of over 80% in size
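Purified archaeal Mm-CPN (25nM final) preincubated 10 min at 37degC with compound, then 10uM ATP for 30 min at 37degC; ADP measured by HTRF Transcreener TR-FRET; buffer 30 mM TRIS pH 7.4, 100mM KCl, 5mM MgCl2, 1mM DTT.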
PLK1 PBD inh – qHTS for Inhibitors of PLK1-PDB (polo-like kinase 1 - polo-box domain): Primary Screen; 2.8% of 360,000 active; Serine/threonine-protein kinase PLK1 (Homo sapiens), P53350; Potency, µM, without a hit: max response, negative = inhibition, most hits filed as inhibitors; Plk1 PBD binding of FITC phosphopeptide, fluorescence polarization; AID 720504, 2013; also: potency is read from the fitted curve at half-maximal effect; series mostly up to about 57 µM; nearly all actives have a fitted effect of over 65% in size
Sfp PPTase inh – qHTS Assay for Inhibitors of Bacillus subtilis Sfp phosphopantetheinyl transferase (PPTase); 4'-phosphopantetheinyl transferase ffp (Bacillus subtilis), Q9F4F7; Biochemical Sfp PPTase activity, qHTS; Potency, µM, for the others: largest response in the series, negative = inhibition, most hits filed as inhibitors; 3.5% of 310,000 active; AID 1490, 2009;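 also: the enzyme is Sfp with the accession as filed and its product quenches rhodamine fluorescence; potency is read from the fitted curve at half-maximal effect; 0% = enzyme reaction without inhibitor and -100% = no enzyme wells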
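Buffer: 50 mM Hepes-Na pH 7.6, 10 mM MgCl2, 0.01% Nonidet P-40, 0.01% BSA. Enzyme 15 nM, pre-exposed to compound 15 min; substrates then added and fluorescence change tracked over 30 min.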
CCT chaperon mod – High-Throughput Screening for Modulators of Cytosolic Chaperonin Activity. purified chaperonin ATPase assay, HTRF ADP detection, 30 min. activity change, % (test concentration not listed), hits read low. 0.3% of 360,000 active; in the data active = activity change below about -30%
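Enzyme 40 or 20 nM (batch-dependent) in Tris pH 7.4/KCl/MgCl2/DTT; cpd 76 uM single point; ATP 10 uM; 30 min 37 °C; Transcreener ADP HTRF detection, 30 min RT; ratio 665/615.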
G9a inh – qHTS Assay for Inhibitors of Histone Lysine Methyltransferase G9a; Potency, µM (highest dose often 102 µM), for inactives: top-dose activity, negative = inhibition, actives largely listed as inhibitors; 8.8% of 350,000 active; G9a H3K9 monomethylation, AlphaScreen, 2 h; also: potency is read from the fitted curve at half-maximal effect; nearly all actives have a fitted effect of over 75% in size
Target sequence (Q96KQ7 913-1193 limits assumed): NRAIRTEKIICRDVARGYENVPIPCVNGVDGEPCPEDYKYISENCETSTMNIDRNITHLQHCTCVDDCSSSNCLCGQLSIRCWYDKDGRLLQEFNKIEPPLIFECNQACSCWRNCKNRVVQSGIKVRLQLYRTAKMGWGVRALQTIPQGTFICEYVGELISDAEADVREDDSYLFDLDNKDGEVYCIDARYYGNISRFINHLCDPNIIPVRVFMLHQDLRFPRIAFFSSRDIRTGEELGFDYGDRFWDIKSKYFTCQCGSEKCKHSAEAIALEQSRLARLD
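Methyltransferase reactions run at room temperature for 2 h (20 nM enzyme, 500 nM biotin-H3K9 peptide, 20 uM SAM) after a 15 min compound preincubation; product detected by AlphaScreen beads and anti-H3K9me1 antibody.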
* marks the source's active call; other numbers are inactive results; ? = inconclusive; / = not tested or not shown; [ ] = dose if it differs, or a comment. Most compounds without a hit are left out; they make up all but 10% or so of the library. Unless noted, calls follow the shape of the dose curve; as a rule, active = well fitted curve in the direction sought with a large enough effect; inconclusive = small, poorly fitted or top-dose-only effect, or another doubt; inactive = no such curve, though single readings can be large; an effect the other way counts as inactive or inconclusive. Unless noted, % is scaled to controls: 0 for no effect and ±100 for the full control effect.

SMILES	VDR inhibitor	MmCpn inh	PLK1 PBD inh	Sfp PPTase inh	CCT chaperon mod	G9a inh
COC(=O)c1ccc(CSc2ccc3nnc(-c4cccc(F)c4)n3n2)o1	-29%	-1%	?	50µM*	-2	18µM*
COc1ccc(N2CCCC2)c(NC(=O)c2ccc([N+](=O)[O-])o2)c1	79µM*	1%	24µM*	0%	-1	?
O=C(NCCC1=CCCCC1)c1ccc2c(c1)sc1nc(-c3ccc(F)cc3)cn12	8%	/	/	/	/	-6%[59 µM]
COc1ccc(C2=C(C(C)=O)Sc3nnc(-c4ccc(C)cc4)n3N2C(C)=O)cc1OC	7%	/	/	/	/	3%[59 µM]
CCC12C=C(/C=C/c3ccccc3)C(CC)(C1)C(c1ccccc1)CC2=O (stereo not drawn)	/	/	/	-9%	/	/
CC(C(=O)N(C)Cc1cccc(F)c1)N1CCN(S(=O)(=O)c2ccc3c(c2)OCCCO3)CC1 (stereo not drawn)	-7%	-4%	-10%	/	1	40µM*
CCC(=O)NCc1nc2ccccc2n1Cc1ccccc1	7%	/	/	/	/	8%[59 µM]
CN1CCN(/C=N/c2c(C#N)cnn2-c2ccccc2)CC1	0%	3%	27µM*	7%	0	-4%[59 µM]
CCOc1ccc(CN2CCN(Cc3[nH]c4ccccc4c3C)CC2CCO)cc1 (stereo not drawn)	0%	1%	0%	16%	-1	6%[12.7 µM]
Cc1cccc(NC(=O)CN2C(=O)S/C(=C\c3cc(C)n(C)c3C)C2=O)c1	-11%	-8%	-5%	56µM*	-3	-7%[59 µM]
Cc1nn(-c2ccccc2)c(OC(=O)c2cccc(Br)c2)c1S(=O)(=O)c1ccccc1	13%	/	/	/	/	-10%[59 µM]
O=C(NC1CCCCC1)C(c1ccncc1)N(Cc1ccc(F)cc1)C(=O)c1ccccn1 (stereo not drawn)	-1%	0%	-1%	6%	2	?
CCCS(=O)(=O)NCc1cn2c(C)csc2n1	-13%	-1%	-1%	-7%	0	56µM*
Cc1cccc(OC(=O)c2cncc(Br)c2)c1	-16%	-1%	27µM*	-7%	0	?
Cc1onc(-c2c(F)cccc2Cl)c1C(=O)ONC(=O)c1ccco1	10%	-1%	-13%	8%	0	50µM*
CC1CCCC(C)N1S(=O)(=O)c1ccc(NC(=O)CNC2CCCC2)cc1 (stereo not drawn)	12%	1%	-7%	-1%	1	45µM*
Cc1cc(C(=O)Nc2ccc(Nc3ccccc3)cc2)ccc1[N+](=O)[O-]	25µM*	0%	3.4µM*	20%	2	8%[0.501 µM]
CCSc1nnc2c(n1)OC(c1sccc1C)N(C(C)=O)c1ccccc1-2 (stereo not drawn)	-9%	/	/	/	/	?
O=C1CC(=O)N(c2cccc(F)c2)N1	-24%	2%	-8%	20%	-3	56µM*
CCOc1ccccc1NC(=O)c1ccc(F)c(S(=O)(=O)NCc2ccc3c(c2)OCO3)c1	0%	/	/	/	/	-8%[59 µM]
O=C(O)CNC(=O)CCn1nnc2ccccc2c1=O	?	-1%	30µM*	27%	-1	-1%
COc1ccc2[nH]c(C)c(C(=O)CN3CCN(C(=O)c4ccco4)CC3)c2c1	-7%	-1%	-14%	-7%	1	50µM*
COc1cc(/C=C2\SC(=S)N(NC(=O)c3ccccc3OC)C2=O)ccc1O	3%	-9%	20%	175%	-8	16µM*
CC(O)[C@@H]1NC(=O)[C@H](CCCN)NC(=O)[C@@H](Cc2c[nH]c3ccccc23)NC(=O)[C@H](Cc2ccc(O)cc2)NC(=O)[C@@H](NC(=O)[C@H](N)Cc2ccccc2)CSSC(C)(C)C(C(=O)N[C@H](C(N)=O)[C@@H](C)O)NC1=O (stereo partly drawn)	2%	/	/	23%	/	/
Cc1ccc(-c2c(C)n3c4c(=O)n(C)c(=O)n(C)c4nc3n2CCCO)cc1	0%	/	/	/	/	?
SMILES	VDR inhibitor	MmCpn inh	PLK1 PBD inh	Sfp PPTase inh	CCT chaperon mod	G9a inh
Cc1ccccc1OCc1nnc(SCc2cc(=O)c3cc(F)ccc3[nH]2)n1C	8%	/	/	/	/	-5%[59 µM]
CC1CCN(C(=O)C(=O)Nc2sc3c(c2C(=O)O)CC(C)(C)OC3)CC1	-1%	0%	-10%	13%	-2	2%
Cc1ccc(S(=O)(=O)n2nc(-c3ccccc3)nc2NCc2ccccc2Cl)cc1	0%	/	/	/	/	15%[59 µM]
CCn1c(C(=O)NCc2ccccc2C)cc2oc3ccccc3c21	-5%	/	/	/	/	-3%[59 µM]
CC1(C)CC(=O)c2cc(N=C/C(C(=O)c3ccccc3)=C(\O)c3ccccc3)c(=O)oc2C1	-21%	?	24µM*	-7%	-1	25µM*
Cc1cc(C)n(/N=C\c2c(O)ccc3ccccc23)c(=O)c1C(N)=O	-19%	1%	-14%	-28%	-3	1.1µM*
O=[N+]([O-])c1cc(-c2ccccc2)cc([N+](=O)[O-])c1O	-15%	/	?	/	0	/
CCN(CC(=O)Nc1ccccc1OC)C(=O)c1ccc(NS(=O)(=O)c2ccc(C(C)=O)cc2)cc1	22%	0%	?	13%	2	?
CN(C(=O)Cn1cnc2onc(-c3ccc(F)cc3)c2c1=O)c1ccccc1Cl	12%	/	/	/	/	1%[59 µM]
CCCCOc1ccc(/C=C/C(=O)OCC(=O)NC2CCS(=O)(=O)C2)cc1OCC (stereo not drawn)	7%	-2%	-5%	/	1	-3%
CCN(CC)c1ccc(-n2nc3cc(C)c(NC(=O)c4ccccc4C)cc3n2)c(C)c1	12%	/	/	/	/	95%[59 µM]
CN(C)CCCN=Cc1c(O)n(Cc2ccc3c(c2)OCO3)c(=O)c2ccccc12	/	-1%	/	-2%	/	?
COc1ccc2[nH]c(=O)c(CN(C(=O)c3cccc(Cl)c3)c3cccc(C)c3)cc2c1	12%	/	/	/	/	-24%[59 µM]
C(=N\NC1=Nc2cccc3cccc1c23)/c1ccccn1	-13%	-8%	8%	45µM*	1	-46%
CC1(C)CC(=O)c2cc(C(=O)Nc3ccc(Br)cc3)c(=O)[nH]c2C1	22%	/	/	/	/	-37%[59 µM]
COc1cc(F)cc(-c2ccc3c(c2)c(-c2cccs2)c(-c2cc(OC)cc(OC)c2)n3C)c1	6%	22µM*	2%	/	1	6%[0.501 µM]
CN(C)c1ccc(Cl)cc1N	-8%	-3%	-17%	4%	0	25µM*
O=C(CNc1ccc(Br)cc1)c1ccc(O)cc1	3%	0%	?	40µM*	0	45µM*
CN(C)c1ccc(C(=O)C(=O)c2ccccc2)cc1	10%	1%	-1%	-1%	-1	?
Cc1ccccc1N1CC(C(=O)O)CC1=O (stereo not drawn)	11%	1%	-3%	11%	-1	-15%
